Compound activity from PubChem BioAssay.
Rows were chosen to be rich in hits. Some 2.2% of all compounds tested hit in one or more screens of this group.
MOR-DOR ag: OPRM1-OPRD1 heterodimerization agonism; P35372+P41143; cells, luminescence; activation, % at 9.3 µM; 0.3% of 340,000 active; in the data active = activation above about 18%;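 note: 0% = vehicle-treated cells and 100% = reference agonist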
HTR5A inv ctr: inverse agonist of human HTR5A in OPRM1-OPRD1 counter-screen; HTR5A cell line, luminescence, inverse agonism; P47898; 0.083% of 340,000 active; inhibition, % at 9.3 µM; in the data active = inhibition mostly above about 23%, no sharp cut-off; inactive = mostly below about 18%;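 note: 0% = cells with DMSO and 100% = no-cell wells with DMSO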
HTR2A ag: activates the mouse 5-HT2A serotonin receptor; 0.66% of 360,000 active; activation, % at 7.6 µM; CHO-K1 mHTR2A beta-arrestin complementation, luminescence; percent of 30 µM serotonin response; P35363;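 active = activation above a run cutoff, the mean activation of all tested compounds plus 3 SD, cut at about 14% in these data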;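 note: 0% = plate median of compound wells and 100% = 30 µM serotonin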
HTR5A ag: counter-screen for OPRM1-OPRD1 agonists: human HTR5A agonism; P47898; HTR5A agonist assay, luminescence, cell-based; activation, % at 9.3 µM; 0.61% of 340,000 active; in the data active = activation mostly above about 9.5%, no sharp cut-off; inactive = mostly below about 7.6%;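 note: 0% = cells with vehicle only and 100% = reference agonist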
MOR-DOR inv ag: mu-delta opioid heterodimer inverse agonism; cell-based MOR-DOR heterodimer luminescence; inhibition, % at 9.3 µM; 0.21% of 340,000 active; AID 504357; in the data active = inhibition above about 22%, passing the limit was not always enough;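 note: 0% = cells with DMSO and 100% = wells without cells with DMSO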
sPLA2-III inh: Inhibits HGIII-sPLA2 liposome hydrolysis, primary screen. QFRET BODIPY PC-A2 liposome hydrolysis, fluorescence. inhibition, % at 12.2 µM. 0.56% of 370,000 active. AID 743126;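 active = inhibition above mean plus 3 SD of compounds lying within the high and low control bounds, cut at about 19% in these data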;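 note: 0% = median of test compound wells and 100% = no enzyme DMSO wells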
MOR ag counter: OPRM1 agonism in mouse HTR2A counterscreen; AID 624380; U2OS OPRM1 beta-arrestin PathHunter, luminescence; DMSO 0%, DAMGO 9.3 µM 100%; activation, % at 9.3 µM; shares compounds with HTR2A ag; 5.3% of 2,300 active;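 active = mean activation above the mean of DMSO-only wells plus 3 SD, cut at about 0.5% in these data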
Target sequence (P35372 whole entry, looked up): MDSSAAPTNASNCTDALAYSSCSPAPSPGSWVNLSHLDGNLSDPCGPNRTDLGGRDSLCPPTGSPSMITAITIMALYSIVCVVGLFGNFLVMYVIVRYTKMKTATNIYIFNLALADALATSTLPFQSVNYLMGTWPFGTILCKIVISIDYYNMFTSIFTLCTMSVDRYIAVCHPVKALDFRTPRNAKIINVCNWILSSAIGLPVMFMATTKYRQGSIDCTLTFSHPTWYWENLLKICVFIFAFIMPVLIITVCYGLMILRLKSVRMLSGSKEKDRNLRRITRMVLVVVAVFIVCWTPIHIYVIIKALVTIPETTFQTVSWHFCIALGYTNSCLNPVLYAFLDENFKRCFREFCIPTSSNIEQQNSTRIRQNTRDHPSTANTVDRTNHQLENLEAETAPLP
m5-HT2A ag conf: mouse HTR2A agonism confirmed. shares compounds with HTR2A ag. CHO-K1 PathHunter beta-arrestin recruitment, luminescence; DMSO 0%, 30 µM serotonin 100%. activation, % at 7.6 µM. 19% of 2,300 active;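 active = mean activation across triplicates above the hit threshold derived in the original primary screen, cut at about 15% in these data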
An asterisk follows results filed as active; . = not tested or not shown; ! = not active in a repeat.

SMILES	MOR-DOR ag	HTR5A inv ctr	HTR2A ag	HTR5A ag	MOR-DOR inv ag	sPLA2-III inh	MOR ag counter	m5-HT2A ag conf
Cn1nc(C(C)(C)C)cc1C(=O)N1CCCCC1c1cc(C(=O)NCc2cccnc2)no1 (stereo not given)	.	.	15*	.	.	-1	0	1
CC(C)(C)c1ccc(CC(=O)N2CCC2(C)C(=O)NS(=O)(=O)c2cccc(OC(F)F)c2)cc1 (stereo not given)	.	.	16*	.	.	-19	0	4
Cc1nc(NCCc2ccc(S(N)(=O)=O)cc2)c2c(C)c(C)sc2n1	1	13	16*	4	-5	-3	-1	-3
C=CCn1c(SCC(=O)NC2CC2)nnc1-c1ccccn1	-2	10	3	7	13	8	.	.
CC1(C)C(c2cccs2)=NC(c2ccccc2)N1O (stereo not given)	-3	-14	-2	5	14	0	.	.
CCOC(=O)c1c(S(=O)(=O)NCCc2ccc(OC)c(OC)c2)c(C)n(C)c1C	0	19	16*	1	0	9	-1	-3
C[C@H]1[C@@H](OC(=O)NCCc2c[nH]c3ccccc23)CC[C@@]23CCCN2C(=O)CCC[C@@H]13	.	.	.	.	.	-59	.	.
CC(C)CN1C(=O)[C@@]2(CC(=O)N(C)C2c2ccccc2)c2cc(-n3cc(CO)nn3)ccc21 (stereo not given in full)	.	.	.	.	.	1	.	.
CCN(CC(=O)NC1CC1)S(=O)(=O)c1ccccc1	-5	8	3	-1	15	6	.	.
Cc1cc(C)cc(CC(=O)N2CCC2(C)C(=O)NS(=O)(=O)c2ccc(C#N)cc2)c1 (stereo not given)	.	.	16*	.	.	-6	-1	-3
CCOC(=O)[C@@]12CCCC=C1N(CCc1ccc(Cl)cc1)C(=O)[C@H]2CC(=O)NCc1cccs1	.	.	.	.	.	-10	.	.
Cc1ccccc1C(=O)N[C@H](C(=O)N1CCC[C@H]1C(=O)NCc1ccccc1)c1ccccc1	.	.	.	.	.	-5	.	.
C=CCN1[C@@H](CC(C)C)COc2cccc(F)c2S1(=O)=O	.	.	.	.	.	5	.	.
CCOC(=O)C1(CC2CCCCO2)CCN(Cc2nccn2-c2cccc(C)c2)CC1 (stereo not given)	13	6	2	4	-64	5	.	.
Clc1ccc(CN2CCN(c3ncccn3)CC2)cc1Cl	5	-5	27*	1	-25	2	0	112*
COc1cc(NC(=O)COc2ccccc2Cl)ccc1NC(=O)c1cccs1	4	-18	6	8	-33	-11	.	.
O=C(Nc1ccc(Br)cc1C(=O)O)c1ccc2c(c1)C(=O)N(Cc1ccccc1)C2=O	0	10	15*	-3	3	1	0	-1
O=C(c1cccnc1)N1CCN(S(=O)(=O)c2ccc(Cl)cc2)CC1	-1	-2	15*	1	4	4	-1	-3
Cc1ccc(SCCN)cc1C	-2	-10	21*	4	14	2	0	13
CCC(=O)N1c2ccc(S(=O)(=O)N3CCCC3)cc2CC1C (stereo not given)	-1	15	15*	4	5	1	0	0
CN(C)S(=O)(=O)c1cccc(COC(=O)c2ccc3c(c2)OCO3)c1	0	22	-2	0	-2	-2	.	.
CCCCN1CC[C@H](C)Oc2cc(Br)ccc2S1(=O)=O	.	.	.	.	.	-2	.	.
O=C(Nc1ccc(F)cc1)OCc1cn(Cc2ccccc2Cl)nn1	.	.	.	.	.	-15	.	.
COc1ccc(N2CCN(Cc3nc(N)nc(Nc4ccc(C)c(Cl)c4)n3)CC2)cc1	5	-15	0	6	-25	-10	.	.
CC(=O)c1ccc(OCC(O)CN2CCN(CCO)CC2)cc1 (stereo not given)	-1	-8	17*	3	7	2	-1	-3
SMILES	MOR-DOR ag	HTR5A inv ctr	HTR2A ag	HTR5A ag	MOR-DOR inv ag	sPLA2-III inh	MOR ag counter	m5-HT2A ag conf
COC(=O)c1cc(OC)c(OC)cc1NC(=O)CSCc1c(C)noc1C	-3	8	16*	7	13	4	-1	3
Nn1c(SCC(=O)NC2CCCCC2)nnc1-c1n[nH]c2c1CCC2	.	.	.	.	.	17	.	.
CN(Cc1ccccc1)S(=O)(=O)c1ccc(OCC(=O)NCc2ccccn2)cc1	0	2	18*	-1	-3	-6	-1	-5
Cc1ccccc1CN1CCCCC(NC(=O)c2ccc(-c3ccccc3)cc2)C1=O (stereo not given)	.	.	.	.	.	-6	.	.
COc1ccc(/C=C2\CC3(OC(=O)C4CCCC4)CCCN2C3)cc1 (stereo not given)	.	.	.	.	.	5	.	.
CCCCc1ccc(NC(=S)N2CCN(C)CC2)cc1	-2	1	4	0	11	8	.	.
C=CCN(Cc1ccc(OC)c(OC)c1)C(=O)c1cc2cc(F)ccc2[nH]1	1	-5	20*	1	-6	-20	0	-5
CC(C)NC(=O)N[C@H]1CC[C@H](CC(=O)NCc2ccc(Oc3ccccc3)cc2)O[C@@H]1CO	.	.	15*	.	.	14	-1	-4
CCCCC(=O)Nc1ccc(Cl)cc1F	.	.	17*	.	.	3	0	2
CCOC(=O)N1CCN(C(=O)C[C@H]2C[C@@]3(C(=O)OC)C(=C[C@H](COCc4ccccc4)O[C@@H]3C)N(Cc3ccc4c(c3)OCO4)C2=O)CC1	.	.	.	.	.	-5	.	.
O=C(NN=C1CCCCCCC1)c1ccc(F)cc1	1	-3	-5	1	-5	7	.	.
COc1ccc(N2CCN(C(=O)COC(=O)Cc3cccc(OC)c3)CC2)cc1	-1	-17	2	-3	8	1	.	.
CSc1ccc(CN2CCC(CO)(Cc3ccc(Cl)cc3)CC2)cc1	8	-11	8	4	-41	-19	.	.
Cc1ccccc1NC(=O)c1nnn(-c2ccc3c(c2)OCCO3)c1N	3	0	-7	0	-16	-4	.	.
COc1cccc(/C=N/NC(=O)C(=O)N/N=C/c2cccc(OC)c2O)c1O	.	.	0	.	.	5	.	.
COc1ccc(-c2csc(C(C)(O)c3ccc(F)c(F)c3)n2)cc1 (stereo not given)	.	.	15*	.	.	-7	0	-4
O=C(NCCN1CCN(c2ccccc2F)CC1)C1CCCN(S(=O)(=O)c2cnc[nH]2)C1 (stereo not given)	-2	-15	19*	5	12	-9	-1	60*
COc1ccc(-c2cc(C(=O)N(C3CCCCC3)C3CCCCC3)no2)cc1	.	.	.	.	.	-2	.	.
Cc1sc2nc(SCc3ccc(C(=O)O)cc3)n(Cc3ccco3)c(=O)c2c1C	-2	-20	16*	7	8	-9	0	8
